In PubChem BioAssay AID1159580 (chemical genetic matrix, 2015):
Several values for one entry are separate records, joined by “and”; a condition that tells them apart may be missing. Equal entries are not always repeated. The campaign covered roughly 5,500 compounds. About 2,000 (36%) were called active. Roughly 18% stayed inconclusive and do not appear here. Cut-off read from the data, not from the text of the source: active = normalized growth mostly below about 0.91 (no sharp cut-off); inconclusive = no clear call, values can overlap the other calls; inactive = mostly above about 0.92. Some of the results follow.

Experiment: chemical genetic growth profiling, strain panel (AID 1159580);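 note: tested at 20 µM; growth read once vehicle control cultures reached saturation at 30 °C; 1 = growth at the plate median or of vehicle wells; lower values mean less growth of the strain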
Conditions: S. cerevisiae deletion strains, growth OD

Measured: normalized growth

CC(C)c1c(O)ccc2c1CCC1[C@@](C)(C=O)CCC[C@]21C (stereo partly specified)
active: locus YAL030W, strain snc1, active compounds read low 0.79 | locus YBL061C, strain skt5, active compounds read low 0.833 | locus YBR009C, strain hhf1, active compounds read low 0.476 | locus YBR021W, strain FUR4, active compounds read low 0.476 | locus YBR023C, strain chs3, active compounds read low 0.821 | locus YBR229C, strain ROT2, active compounds read low 0.713 | locus YBR231C, strain swc5, active compounds read low 0.722 | locus YCL011C, strain gbp2, active compounds read low 0.783 | locus YCL016C, strain dcc1, active compounds read low 0.803 | locus YCL029C, strain bik1, active compounds read low 0.52 | locus YDL035C, strain GPR1, active compounds read low 0.425 | locus YDL074C, strain BRE1, active compounds read low 0.12 | locus YDL101C, strain DUN1, active compounds read low 0.517 | locus YDL185W, strain tfp1, active compounds read low 0.469 | locus YDL192W, strain arf1, active compounds read low 0.246 | locus YDR101C, strain arx1, active compounds read low 0.631 | locus YDR137W, strain rgp1, active compounds read low 0.237 | locus YDR159W, strain sac3, active compounds read low 0.54 | locus YDR162C, strain NBP2, active compounds read low 0.171 | locus YDR195W, strain ref2 0.431 | locus YDR297W, strain sur2, active compounds read low 0.772 | locus YDR318W, strain mcm21, active compounds read low 0.35 | locus YDR388W, active compounds read low 0.732 | locus YDR392W, strain spt3, active compounds read low 0.415 | locus YDR502C, strain sam2, active compounds read low 0.35 | locus YEL003W, strain gim4, active compounds read low 0.834 | locus YER016W, strain bim1, active compounds read low 0.789 | locus YER110C, active compounds read low 0.853 | locus YER155C, strain BEM2, active compounds read low 0.0936 | locus YER167W, strain BCK2, active compounds read low 0.336 | locus YGL078C, strain dbp3, active compounds read low 0.886 | locus YGL086W, strain mad1, active compounds read low 0.274 | locus YGL248W, strain PDE1, active compounds read low 0.36 | locus YGR078C, strain PAC10, active compounds read low 0.303 | locus YGR135W, strain pre9, active compounds read low 0.601 | locus YGR252W, strain gcn5, active compounds read low 0.248 | locus YHR030C, strain SLT2, active compounds read low 0.756 | locus YHR079C, strain IRE1 (second series), active compounds read low 0.579 | locus YHR079C, strain IRE1, active compounds read low 0.791 | locus YHR094C, strain hxt1, active compounds read low 0.392 | locus YHR129C, strain ARP1, active compounds read low 0.143 | locus YHR200W, strain rpn10, active compounds read low 0.578 | locus YIL066C, strain RNR3, active compounds read low 0.303 | locus YIL073C, strain SPO22, active compounds read low 0.554 | locus YIL125W, strain kgd1, active compounds read low 0.621 | locus YIR030C, strain dcg1, active compounds read low 0.607 | locus YJL095W, strain BCK1 (second series), active compounds read low 0.35 | locus YJL095W, strain BCK1, active compounds read low 0.0842 and 0.826 | locus YJL129C, strain trk1, active compounds read low 0.505 | locus YJL134W, strain LCB3, active compounds read low 0.729 | locus YJL164C, strain tpk1, active compounds read low 0.578 | locus YJL166W, strain qcr8, active compounds read low 0.643 | locus YJL168C, strain set2, active compounds read low 0.921 | locus YJL187C, strain SWE1 (second series), active compounds read low 0.346 | locus YJR075W, strain HOC1, active compounds read low 0.482 | locus YKL085W, strain MDH1 (second series), active compounds read low 0.583 | locus YKL085W, strain MDH1, active compounds read low 0.583 | locus YKL190W, strain CNB1, active compounds read low 0.154 | locus YKR001C, strain vps1, active compounds read low 0.0888 | locus YLL026W, active compounds read low 0.79 | locus YLL041C, strain sdh2, active compounds read low 0.895 | locus YLR027C, strain aat2, active compounds read low 0.653 | locus YLR039C, strain RIC1, active compounds read low 0.148 | locus YLR058C, strain SHM2, active compounds read low 0.352 | locus YLR102C, strain apc9, active compounds read low 0.432 | locus YLR113W, strain HOG1, active compounds read low 0.782 | locus YLR221C, strain rsa3, active compounds read low 0.692 | locus YLR258W, strain gsy2, active compounds read low 0.768 | locus YLR262C, strain YPT6 (second series), active compounds read low 0.255 | locus YLR262C, strain YPT6, active compounds read low 0.219 | locus YLR268W, strain sec22, active compounds read low 0.411 | locus YLR320W, strain mms22, active compounds read low 0.62 | locus YLR330W, strain CHS5, active compounds read low 0.228 | locus YLR342W, strain FKS1 (second series), active compounds read low 0.208 | locus YLR342W, strain FKS1, active compounds read low 0.774 | locus YLR371W, strain rom2, active compounds read low 0.317 | locus YLR418C, strain cdc73, active compounds read low 0.137 | locus YML016C, strain PPZ1, active compounds read low 0.8 | locus YML032C, strain rad52, active compounds read low 0.467 | locus YML120C, strain ndi1, active compounds read low 0.465 | locus YML124C, strain tub3, active compounds read low 0.507 | locus YMR078C, strain ctf18, active compounds read low 0.422 | locus YMR205C, strain PFK2, active compounds read low 0.617 | locus YMR223W, strain ubp8, active compounds read low 0.429 | locus YMR307W, strain GAS1, active compounds read low 0.306 | locus YNL067W, strain RPL9B, active compounds read low 0.583 | locus YNL071W, strain lat1, active compounds read low 0.424 | locus YNL233W, strain BNI4, active compounds read low 0.172 | locus YNL250W, strain rad50, active compounds read low 0.868 | locus YNL271C, strain bni1, active compounds read low 0.875 | locus YNL298W, strain CLA4, active compounds read low 0.847 | locus YNL307C, strain MCK1, active compounds read low 0.0743 | locus YNL322C, strain KRE1, active compounds read low 0.333 | locus YNR052C, strain pop2, active compounds read low 0.53 | locus YOL006C, strain TOP1, active compounds read low 0.396 | locus YOL147C, strain pex11, active compounds read low 0.205 | locus YOR001W, strain rrp6, active compounds read low 0.857 | locus YOR061W, strain CKA2, active compounds read low 0.689 | locus YOR069W, strain VPS5, active compounds read low 0.668 | locus YOR070C, strain gyp1, active compounds read low 0.598 | locus YOR083W, strain WHI5, active compounds read low 0.822 | locus YOR106W, strain vam3, active compounds read low 0.563 | locus YOR136W, strain idh2, active compounds read low 0.559 | locus YOR144C, strain elg1, active compounds read low 0.48 | locus YOR184W, strain ser1, active compounds read low 0.153 | locus YOR231W, strain MKK1, active compounds read low 0.784 | locus YOR265W, strain rbl2, active compounds read low 0.88 | locus YOR270C, strain vph1, active compounds read low 0.739 | locus YOR316C, strain cot1, active compounds read low 0.49 | locus YPL051W, strain arl3, active compounds read low 0.769 | locus YPL055C, strain LGE1, active compounds read low 0.147 | locus YPL240C, strain hsp82, active compounds read low 0.626 | locus YPL241C, strain CIN2, active compounds read low 0.487 | locus YPL256C, strain CLN2, active compounds read low 0.814 | locus YPR119W, strain clb2, active compounds read low 0.305 | locus YPR163C, strain tif3, active compounds read low 0.345 | locus YPR167C, strain met16, active compounds read low 0.314 | strain wtn01, active compounds read low 0.304
inactive: locus YAL021C, strain ccr4, active compounds read low 0.984 | locus YAL026C, strain drs2, active compounds read low 0.93 | locus YBR171W, strain sec66, active compounds read low 0.97 | locus YBR279W, strain paf1, active compounds read low 0.955 | locus YCL061C, strain MRC1, active compounds read low 1 | locus YCL069W, strain vba3, active compounds read low 1.01 | locus YCR088W, strain abp1, active compounds read low 0.996 | locus YDL005C, strain med2, active compounds read low 1.01 | locus YDL040C, strain nat1, active compounds read low 1.01 | locus YDR001C, strain nth1, active compounds read low 1.01 | locus YDR069C, strain doa4, active compounds read low 0.923 | locus YDR334W, strain swr1, active compounds read low 1.01 | locus YDR335W, strain msn5, active compounds read low 0.987 | locus YEL037C, strain rad23, active compounds read low 1 | locus YEL061C, strain CIN8 (second series), active compounds read low 0.99 | locus YER111C, strain swi4, active compounds read low 0.999 | locus YER155C, strain BEM2 (second series), active compounds read low 1 | locus YFR010W, strain ubp6, active compounds read low 1 | locus YGL167C, strain pmr1, active compounds read low 0.945 | locus YGL173C, strain kem1, active compounds read low 1.01 | locus YGL227W, strain vid30, active compounds read low 0.997 | locus YGL240W, strain doc1, active compounds read low 0.926 | locus YGL253W, strain hxk2, active compounds read low 0.96 | locus YHR013C, strain ard1, active compounds read low 1.14 | locus YHR142W, strain chs7, active compounds read low 0.899 | locus YJL092W, strain hpr5, active compounds read low 0.995 | locus YJL115W, strain asf1, active compounds read low 1.02 | locus YJL154C, strain vps35, active compounds read low 1.02 | locus YJR066W, strain TOR1, active compounds read low 0.826 | locus YKL009W, strain mrt4, active compounds read low 0.998 | locus YKL068W, active compounds read low 0.969 | locus YKL160W, strain elf1, active compounds read low 0.915 | locus YKR026C, strain gcn3, active compounds read low 1 | locus YKR091W, strain srl3, active compounds read low 1.01 | locus YLL001W, strain dnm1, active compounds read low 0.964 | locus YLR357W, strain rsc2, active compounds read low 1.11 | locus YLR370C, strain arc18, active compounds read low 1.01 | locus YLR384C, strain iki3, active compounds read low 1.02 | locus YMR058W, strain fet3, active compounds read low 0.991 | locus YMR125W, strain sto1, active compounds read low 1.01 | locus YMR129W, active compounds read low 0.972 | locus YMR231W, strain pep5, active compounds read low 1.04 | locus YNL183C, strain NPR1, active compounds read low 0.83 | locus YNL209W, strain ssb2, active compounds read low 0.959 | locus YNL248C, strain rpa49, active compounds read low 1.04 | locus YNL322C, strain KRE1 (second series), active compounds read low 1.02 | locus YNR049C, strain mso1, active compounds read low 1.01 | locus YOL012C, strain htz1 1.05 | locus YOR080W, strain dia2, active compounds read low 0.996 | locus YOR290C, strain snf2, active compounds read low 0.909 | locus YPL078C, strain atp4, active compounds read low 0.996 | locus YPL106C, strain sse1, active compounds read low 0.94 | locus YPR141C, strain kar3, active compounds read low 0.999
